According to PubChem BioAssay AID1159580 (chemical genetic matrix, 2015):
The campaign covered roughly 5,500 compounds. About 2,000 (36%) were called active. Roughly 18% stayed inconclusive and do not appear here. No stated cut-off is given here; in the data, active means normalized growth mostly below about 0.91 (no sharp cut-off); inconclusive means no clear call, values can overlap the other calls; inactive means mostly above about 0.92. This is one part of the list.

Assay: chemical genetic growth profiling, strain panel (AID 1159580);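 further: tested at 20 µM; growth read once vehicle control cultures reached saturation at 30 °C; 1 = growth at the plate median or of vehicle wells; lower values mean less growth of the strain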
Conditions: growth OD

Measured: normalized growth

COc1ccc(-c2oc3c(CC=C(C)C)c(O[C@@H]4O[C@H](CO)[C@@H](O)[C@H](O)[C@H]4O)cc(O)c3c(=O)c2O[C@@H]2O[C@@H](C)[C@H](O)[C@@H](O)[C@H]2O)cc1
inactive: S. cerevisiae deletion strains, locus YJR066W, strain TOR1, hits give low values 0.949 | S. cerevisiae deletion strains, locus YKL009W, strain mrt4, hits give low values 0.963 | S. cerevisiae deletion strains, locus YKL068W, hits give low values 0.986 | S. cerevisiae deletion strains, locus YKL085W, strain MDH1 (second series), hits give low values 0.975 | S. cerevisiae deletion strains, locus YKL085W, strain MDH1, hits give low values 0.975 | S. cerevisiae deletion strains, locus YKL160W, strain elf1, hits give low values 1 | S. cerevisiae deletion strains, locus YKL190W, strain CNB1, hits give low values 1.02 | S. cerevisiae deletion strains, locus YKR001C, strain vps1, hits give low values 0.993 | S. cerevisiae deletion strains, locus YKR026C, strain gcn3, hits give low values 1.04 | S. cerevisiae deletion strains, locus YKR091W, strain srl3, hits give low values 1.03 | S. cerevisiae deletion strains, locus YLL001W, strain dnm1, hits give low values 1.01 | S. cerevisiae deletion strains, locus YLL026W, hits give low values 1.04 | S. cerevisiae deletion strains, locus YLL041C, strain sdh2, hits give low values 1.04 | S. cerevisiae deletion strains, locus YLR027C, strain aat2, hits give low values 1.03 | S. cerevisiae deletion strains, locus YLR039C, strain RIC1, hits give low values 1.01 | S. cerevisiae deletion strains, locus YLR058C, strain SHM2, hits give low values 0.988 | S. cerevisiae deletion strains, locus YLR102C, strain apc9, hits give low values 0.974 | S. cerevisiae deletion strains, locus YLR113W, strain HOG1, hits give low values 1.04 | S. cerevisiae deletion strains, locus YLR221C, strain rsa3, hits give low values 1.04 | S. cerevisiae deletion strains, locus YLR258W, strain gsy2, hits give low values 1.01 | S. cerevisiae deletion strains, locus YLR262C, strain YPT6 (second series), hits give low values 1.05 | S. cerevisiae deletion strains, locus YLR262C, strain YPT6, hits give low values 0.971 | S. cerevisiae deletion strains, locus YLR268W, strain sec22, hits give low values 0.969 | S. cerevisiae deletion strains, locus YLR320W, strain mms22, hits give low values 1.04 | S. cerevisiae deletion strains, locus YLR330W, strain CHS5, hits give low values 1.01 | S. cerevisiae deletion strains, locus YLR342W, strain FKS1 (second series), hits give low values 1.06 | S. cerevisiae deletion strains, locus YLR342W, strain FKS1, hits give low values 1.04 | S. cerevisiae deletion strains, locus YLR357W, strain rsc2, hits give low values 1.02 | S. cerevisiae deletion strains, locus YLR370C, strain arc18, hits give low values 1.02 | S. cerevisiae deletion strains, locus YLR371W, strain rom2, hits give low values 0.965 | S. cerevisiae deletion strains, locus YLR384C, strain iki3, hits give low values 1.01 | S. cerevisiae deletion strains, locus YLR418C, strain cdc73, hits give low values 0.998 | S. cerevisiae deletion strains, locus YML016C, strain PPZ1, hits give low values 1 | S. cerevisiae deletion strains, locus YML032C, strain rad52, hits give low values 1 | S. cerevisiae deletion strains, locus YML120C, strain ndi1, hits give low values 1.02 | S. cerevisiae deletion strains, locus YML124C, strain tub3, hits give low values 0.975 | S. cerevisiae deletion strains, locus YMR058W, strain fet3, hits give low values 1.04 | S. cerevisiae deletion strains, locus YMR078C, strain ctf18, hits give low values 0.977 | S. cerevisiae deletion strains, locus YMR125W, strain sto1, hits give low values 1.04 | S. cerevisiae deletion strains, locus YMR129W, hits give low values 1.04 | S. cerevisiae deletion strains, locus YMR205C, strain PFK2, hits give low values 1.04 | S. cerevisiae deletion strains, locus YMR223W, strain ubp8, hits give low values 0.979 | S. cerevisiae deletion strains, locus YMR231W, strain pep5, hits give low values 1 | S. cerevisiae deletion strains, locus YMR263W, strain SAP30, hits give low values 1 | S. cerevisiae deletion strains, locus YMR307W, strain GAS1, hits give low values 1.15 | S. cerevisiae deletion strains, locus YNL067W, strain RPL9B, hits give low values 0.963 | S. cerevisiae deletion strains, locus YNL071W, strain lat1, hits give low values 1.03 | S. cerevisiae deletion strains, locus YNL128W, strain TEP1, hits give low values 0.974 | S. cerevisiae deletion strains, locus YNL183C, strain NPR1, hits give low values 0.952 | S. cerevisiae deletion strains, locus YNL209W, strain ssb2, hits give low values 1.03 | S. cerevisiae deletion strains, locus YNL233W, strain BNI4, hits give low values 0.99 | S. cerevisiae deletion strains, locus YNL248C, strain rpa49, hits give low values 1.04 | S. cerevisiae deletion strains, locus YNL250W, strain rad50, hits give low values 0.93 | S. cerevisiae deletion strains, locus YNL271C, strain bni1, hits give low values 0.965 | S. cerevisiae deletion strains, locus YNL298W, strain CLA4, hits give low values 0.981 | S. cerevisiae deletion strains, locus YNL307C, strain MCK1, hits give low values 0.979 | S. cerevisiae deletion strains, locus YNL322C, strain KRE1 (second series), hits give low values 1.03 | S. cerevisiae deletion strains, locus YNR049C, strain mso1, hits give low values 1.03 | S. cerevisiae deletion strains, locus YNR052C, strain pop2, hits give low values 0.984 | S. cerevisiae deletion strains, locus YOL012C, strain htz1 0.851 | S. cerevisiae deletion strains, locus YOL147C, strain pex11, hits give low values 0.989 | S. cerevisiae deletion strains, locus YOR001W, strain rrp6, hits give low values 1.05 | S. cerevisiae deletion strains, locus YOR061W, strain CKA2, hits give low values 0.992 | S. cerevisiae deletion strains, locus YOR069W, strain VPS5, hits give low values 0.999 | S. cerevisiae deletion strains, locus YOR070C, strain gyp1, hits give low values 1.01 | S. cerevisiae deletion strains, locus YOR080W, strain dia2, hits give low values 1.04 | S. cerevisiae deletion strains, locus YOR083W, strain WHI5, hits give low values 0.988 | S. cerevisiae deletion strains, locus YOR106W, strain vam3, hits give low values 0.989 | S. cerevisiae deletion strains, locus YOR136W, strain idh2, hits give low values 0.985 | S. cerevisiae deletion strains, locus YOR144C, strain elg1, hits give low values 1 | S. cerevisiae deletion strains, locus YOR184W, strain ser1, hits give low values 0.984 | S. cerevisiae deletion strains, locus YOR231W, strain MKK1, hits give low values 1.02 | S. cerevisiae deletion strains, locus YOR265W, strain rbl2, hits give low values 1.02 | S. cerevisiae deletion strains, locus YOR270C, strain vph1, hits give low values 0.999 | S. cerevisiae deletion strains, locus YOR290C, strain snf2, hits give low values 0.981 | S. cerevisiae deletion strains, locus YOR316C, strain cot1, hits give low values 0.976 | S. cerevisiae deletion strains, locus YPL051W, strain arl3, hits give low values 1.02 | S. cerevisiae deletion strains, locus YPL055C, strain LGE1, hits give low values 1 | S. cerevisiae deletion strains, locus YPL078C, strain atp4, hits give low values 0.986 | S. cerevisiae deletion strains, locus YPL106C, strain sse1, hits give low values 1.04 | S. cerevisiae deletion strains, locus YPL240C, strain hsp82, hits give low values 1.02 | S. cerevisiae deletion strains, locus YPL241C, strain CIN2, hits give low values 0.99 | S. cerevisiae deletion strains, locus YPL256C, strain CLN2, hits give low values 1 | S. cerevisiae deletion strains, locus YPR119W, strain clb2, hits give low values 0.98 | S. cerevisiae deletion strains, locus YPR141C, strain kar3, hits give low values 0.968 | S. cerevisiae deletion strains, locus YPR163C, strain tif3, hits give low values 0.978 | S. cerevisiae deletion strains, locus YPR167C, strain met16, hits give low values 0.983 | S. cerevisiae deletion strains, strain wtn01, hits give low values 0.986 | S. cerevisiae strains, strain wild type, hits give low values 1.01
